Reference: PubChem BioAssay AID720551 (National Center for Advancing Translational Sciences (NCATS), 2013)
About 1,300 (0.38%) of roughly 340,000 compounds were called active.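 Rule for the calls: active = maximum activity change below -70%; inconclusive = maximum activity change between -70% and -50%; inactive = maximum activity change above -50%.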 Many of the other results were omitted from the sample, so actives are more common in it than they were.

molecular target: Voltage-gated inwardly rectifying potassium channel KCNH2 (Homo sapiens) (UniProt Q12809); assay: qHTS for Inhibitors of KCHN2 3.1: Wildtype qHTS; conditions: U2OS, BacMam KCNH2, thallium flux FluxOr; at 1.84 µM; active compounds read low
Sequence (Q12809 whole entry, looked up, canonical isoform): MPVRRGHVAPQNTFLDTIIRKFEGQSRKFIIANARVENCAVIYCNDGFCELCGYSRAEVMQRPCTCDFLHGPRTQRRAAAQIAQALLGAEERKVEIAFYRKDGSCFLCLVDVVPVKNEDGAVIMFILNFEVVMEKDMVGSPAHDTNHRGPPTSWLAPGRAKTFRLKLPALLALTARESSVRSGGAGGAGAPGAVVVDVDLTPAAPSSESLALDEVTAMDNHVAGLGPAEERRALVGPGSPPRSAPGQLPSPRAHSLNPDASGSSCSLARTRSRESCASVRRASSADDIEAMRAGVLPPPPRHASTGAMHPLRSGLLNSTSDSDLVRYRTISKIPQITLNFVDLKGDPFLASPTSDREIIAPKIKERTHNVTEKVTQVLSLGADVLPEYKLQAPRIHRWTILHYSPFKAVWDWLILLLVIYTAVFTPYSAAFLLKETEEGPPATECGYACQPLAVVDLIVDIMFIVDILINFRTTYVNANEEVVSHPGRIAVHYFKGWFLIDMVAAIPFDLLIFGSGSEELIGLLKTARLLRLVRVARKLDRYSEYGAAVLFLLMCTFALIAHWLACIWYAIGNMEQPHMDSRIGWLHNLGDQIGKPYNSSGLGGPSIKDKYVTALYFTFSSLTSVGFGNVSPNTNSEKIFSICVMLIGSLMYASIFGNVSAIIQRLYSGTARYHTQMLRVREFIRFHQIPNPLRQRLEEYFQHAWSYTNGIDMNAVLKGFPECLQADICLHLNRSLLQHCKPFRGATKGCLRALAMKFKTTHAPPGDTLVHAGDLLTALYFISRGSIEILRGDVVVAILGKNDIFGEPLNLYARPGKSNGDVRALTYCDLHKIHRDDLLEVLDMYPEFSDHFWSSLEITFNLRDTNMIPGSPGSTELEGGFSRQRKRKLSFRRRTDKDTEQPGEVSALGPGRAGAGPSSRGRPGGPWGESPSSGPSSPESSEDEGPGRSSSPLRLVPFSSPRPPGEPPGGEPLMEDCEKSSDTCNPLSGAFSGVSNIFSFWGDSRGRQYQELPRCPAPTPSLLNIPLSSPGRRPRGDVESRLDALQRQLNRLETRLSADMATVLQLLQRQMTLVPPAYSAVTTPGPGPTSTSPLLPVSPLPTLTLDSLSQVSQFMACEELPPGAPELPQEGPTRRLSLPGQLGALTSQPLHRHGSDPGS
Text: Many antipsychotic drugs that inhibit the neurotransmitter dopamine also bind to hERG1 channel which might help explain their antipsychotic activity but also produces cardiac side effects. The discovery of the novel KCNH2 3.1 isoform offers a potential new target for the development of antipsychotic drugs without cardiac side effects. This proposal will use a high throughput thallium flux assay developed for KCNH2 to screen compounds that modulate the activity of KCNH2 3.1. The wild type KCNH2 channel will also be screened in parallel to help define the selective modulators of this KCNH2 3.1 potassium channel. The resulting compounds will be validated in electrophysiology experiments. The availability of animal models will allow future testing in vivo for effects on memory and other aspects of animal physiology linked with psychosis. NIH Chemical Genomics Center [NCGC] NIH Molecular Libraries Probe Centers Network [MLPCN] MLPCN Grant: MH096539 Assay Submitter (PI): James Barrow, Johns Hopkins University, Lieber Institute for Brain Development
U2OS cells were resuspended in cell media containing 10% fetal calf serum (FCS) at a concentration of 2 million cells / mL. The solution was treated with the Wild-type virus at 2.03 x 10^8 / mL and allowed to incubate at room temperature in the dark. After 4 hours of incubation, DMEM + 10% fetal bovine serum (FBS) was added to the cell solution. Three microliter was then dispensed into a 1536 tissue culture treated black assay plates which were incubated overnight at 37 C. Two microliter of loading buffer (HBSS + HEPES + Red40 dye quencher + FluxOr dye) was added and the assay plates were incubated for 45 min at room temperature in the dark. […] A stimulation buffer was added to the plate and the second kinetic read (2 min) was obtained. The rate constant was calculated from the kinetic reads and normalized to the positive and negative DMSO controls.
% is set by controls: 0 for no effect and ±100 for the full control effect.

| SMILES | activity change |
| --- | --- |
| COc1ccc(NC(=O)N2CCCC2C(=O)NCc2ccccc2Cl)cc1 (stereo unspecified) | -3.26% (inactive) |
| COc1ccc(NC(=O)N(C)C[C@@H]2OCc3cn(nn3)CCCC(=O)N([C@H](C)CO)C[C@H]2C)c(OC)c1 | 3.91% (inactive) |
| COC(=O)C[C@H]1C[C@@H]2c3cc(N(C)C)ccc3O[C@@H]2[C@H](CO)O1 | -11.4% (inactive) |
| O=C(CN1CCCC1)Nc1sc2c(c1C(=O)Nc1ccccc1)CCCC2 | -93.7% (active) |
| C[C@H]1CN(c2ccc(Br)cc2)C(=O)[C@@H]1CC(=O)Nc1ccc(Br)cc1 | 1.02% (inactive) |
| Cc1nn(-c2ncccn2)c2c1C(=O)CC(C)(C)C2Br (stereo unspecified) | -151% (active) |
| Cc1ccc(C(=O)N[C@H](C(=O)N2CCN(c3ncccn3)CC2)C(C)C)cc1 | 1.07% (inactive) |
| C[C@H]1CN([C@@H](C)CO)C(=O)CCCn2cc(nn2)CO[C@@H]1CN(C)S(=O)(=O)c1ccc(-n2cccn2)cc1 | 12.7% (inactive) |
| Clc1ccc(-c2cc(-c3ccccn3)on2)c(Cl)c1 | -93.1% (active) |
| O=C(COc1ccccc1F)Nc1nc(-c2ccccn2)cs1 | -8.89% (inactive) |
| CCOc1ccc(S(=O)(=O)NCCC(=O)NNC(=O)c2ccc(F)cc2)cc1 | -9.08% (inactive) |
| CC(C)CC(=O)c1c[nH]c(C(=O)NCc2ccccc2)c1 | 0.798% (inactive) |
| O=C(CCN1C(=O)c2ccccc2C1=O)Nc1cccc(F)c1 | 5.88% (inactive) |
| CC(Sc1nnc(CNC(=O)c2ccccc2F)n1C)C(=O)Nc1nccs1 (stereo unspecified) | -161% (active) |
| O=C(Nc1cccn(Cc2c(Cl)cccc2Cl)c1=O)c1ccc(Cl)cc1 | -350% (active) |
| C[C@@H]1CN([C@H](C)CO)C(=O)CCCn2cc(nn2)CO[C@H]1CN(C)S(=O)(=O)c1ccc(Oc2ccccc2)nc1 | 10.5% (inactive) |
| O=C(CN1CCN(CC(=O)Nc2ccc3c(c2)OCO3)CC1)Nc1ccc(F)cc1 | -129% (active) |
| COC(=O)c1ccc(OC(=O)c2cnccn2)cc1 | -0.0992% (inactive) |
| c1ccc2c(c1)nnn2-c1ccncc1 | -10.2% (inactive) |

| SMILES | activity change |
| --- | --- |
| Cc1cc(C)cc(C(=O)NCC(=O)OCC(=O)N2CCCCC2)c1 | -9.23% (inactive) |
| COc1cc(NC(=O)C2=C(C)OCCS2)c(Cl)cc1C(=O)NCCCN1CCCC(C)C1 (stereo unspecified) | 15% (inactive) |
| O=C(CN1CCN(C(=O)c2cccc(F)c2)CC1)Nc1ccccc1F | 4.68% (inactive) |
| O=C(NCC(c1cccs1)N1CCOCC1)c1cc(-c2ccccn2)nc2ccccc12 (stereo unspecified) | 0.99% (inactive) |
| CN(C)C(CNC(=O)c1cccc(S(=O)(=O)N2CCc3ccccc3C2)c1)c1ccccc1 (stereo unspecified) | 19.3% (inactive) |
| Cc1ccc(OCCC(=O)Nc2ccc(S(=O)(=O)Nc3nccs3)cc2)cc1 | 4.09% (inactive) |
| Cc1ccc(C(=O)N/C(=C/c2ccc(-c3cccc([N+](=O)[O-])c3)o2)C(=O)NCCCN(C)C)cc1 | -0.553% (inactive) |
| O=S(=O)(NCCCN1CCOCC1)c1ccc(F)c(Cl)c1 | 4.11% (inactive) |
| COc1ccc(CC(=O)Nc2c(C(N)=O)oc3ccccc23)cc1 | 26.6% (inactive) |
| CSc1sc(C(=O)NNC(=O)c2ccc(Cl)cc2)c2c1C=CCC2 | -2.11% (inactive) |
| Cc1ccccc1C#CC1=CC(=O)CC(C)(C)C1 | 11% (inactive) |
| CN(C)/C=C(/C(=O)c1ccccc1)S(=O)(=O)c1ccc(Cl)cc1 | -7.44% (inactive) |
| O=C(c1ccccc1)c1cc(-c2ccccn2)c(N2CCOCC2)s1 | -186% (active) |
| CCC(Oc1ccccc1)C(=O)OCC(=O)Nc1c(C)nn(-c2ccccc2)c1C (stereo unspecified) | 0.17% (inactive) |
| C[C@@H]1Cn2cnc(C(=O)Nc3ccc(CNC(=O)OC(C)(C)C)cc3)c2C(=O)N1 | 1.51% (inactive) |
| CCc1ccc2ncc(C(=O)c3ccccc3)c(N3CCOCC3)c2c1 | 5.15% (inactive) |
| O=C(COC(=O)Cc1ccc(Cl)cc1Cl)NCc1ccco1 | 5.01% (inactive) |
| CN(C)CCNC(=O)/C(=C/c1cccc([N+](=O)[O-])c1)NC(=O)c1ccccc1 | -79.1% (active) |
| CCOc1ccccc1NC(=S)N1CCN(c2cccc(C)c2C)CC1 | -2.86% (inactive) |

| SMILES | activity change |
| --- | --- |
| CC1(C)Cc2cccc(OCC(=O)Nc3nccs3)c2O1 | -0.616% (inactive) |
| C[C@@H]1CN([C@H](C)CO)C(=O)CCCn2cc(nn2)CO[C@H]1CN(C)S(C)(=O)=O | -23.5% (inactive) |
| O=C(Oc1ccc(-c2nc(-c3ccccn3)no2)cc1)c1ccccc1 | -11.6% (inactive) |
| COc1ccc2c(Cl)c(C(=O)NCc3ccco3)sc2c1 | -70.1% (active) |
| CC(CN1CCC(n2nccc2NC(=O)C2CCCC2)CC1)c1ccccc1 (stereo unspecified) | 15.8% (inactive) |
| CCCc1c(C)nc2scc(-c3ccc(Cl)cc3)n2c1=O | -21.6% (inactive) |
| COc1cccc(CC2(CO)CCCN(Cc3ccc(OC(F)F)cc3)C2)c1 (stereo unspecified) | -73.9% (active) |
| N#CCSc1ccccc1NC(=O)CN1C(=O)NC(CCc2ccccc2)C1=O (stereo unspecified) | -4.38% (inactive) |
| C=CCn1nc(C(=O)OCC)cc1-c1sc(NC(=O)c2ccccc2)nc1C | 41.9% (inactive) |
| O=C(Nc1cccc(C(=O)O)c1)/C(=C\c1ccccc1)NC(=O)c1ccc(Br)o1 | 9.44% (inactive) |
| CCOC(=O)c1ccccc1OC(=O)Oc1ccccc1C(=O)OCC | -141% (active) |
| COc1ccc(-c2ccc3[nH]c4c(c3c2)CCN2C[C@H]3[C@H](C)ON(C)[C@H]3C[C@@H]42)cc1 | -1.03% (inactive) |
| O=C(CCN1CCN(C/C=C/c2ccccc2)CC1)Nc1cccc(F)c1 | -92.1% (active) |
| COc1ccc(CC(NC(C)=O)C(=O)NC2CCN(C(=O)Nc3ccc(C#N)cc3)CC2)cc1OC (stereo unspecified) | 6.09% (inactive) |
| CN(C)CCN(C(=O)CN1C(=O)c2ccccc2C1=O)c1nc2cc3c(cc2s1)OCCO3 | 8.23% (inactive) |
| Cc1nc2nc[nH]n2c(=O)c1C/C=C/c1ccccc1 | 1.17% (inactive) |
| O=C(NCc1ccccc1)C1CNCC(C(=O)NCc2ccccc2)C1 (stereo unspecified) | -19% (inactive) |
| C=CCNC(=S)N1CCc2[nH]c3ccccc3c2C1 | 1.48% (inactive) |
